Compound activity as filed in PubChem BioAssay.
FBPA coupling cs = qHTS Assay for Inhibitors of Fructose-1,6-bisphosphate Aldolase from Giardia Lamblia: Coupling assay counterscreen; coupling enzyme system counterscreen, AmpLite Red fluorescence; 0.67% of 290,000 active; activity change, negative = inhibition, % at 58.2 µM, hits read low; in the data active means activity change below about -30%
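Counterscreen lacking aldolase: glyceraldehyde-3-phosphate coupling-enzyme reagent preincubated 10 min at RT with compound (at 57.5 uM final), then substrate/coupling system with AmpLite Red added; fluorescence read at 525/598 nm after 20 min RT.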
Sfp PPTase inh = qHTS Assay for Inhibitors of Bacillus subtilis Sfp phosphopantetheinyl transferase (PPTase) | Biochemical Sfp PPTase activity, qHTS | Potency, µM, for the others: largest response in the series, negative = inhibition, usual class: inhibitors | 3.5% of 310,000 active | 4'-phosphopantetheinyl transferase ffp (Bacillus subtilis), Q9F4F7;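 further: the enzyme is Sfp with the accession as filed and its product quenches rhodamine fluorescence; potency means the concentration at half of the fitted maximal effect; 0% = enzyme reaction without inhibitor and -100% = no enzyme wells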
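Step 1, compound plus 15 nM Sfp-PPTase, 15 min, room temperature. Step 2, add rhodamine-CoA (5 uM) and BHQ-2-YbbR (12.5 uM). Step 3, read 525/598 nm fluorescence at 0 and 30 min.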
ELG1 DNA repair = qHTS screen for small molecules that inhibit ELG1-dependent DNA repair in human embryonic kidney (HEK293T) cells expressing luciferase-tagged ELG1. Potency, µM (titrated, usually from 46.1 µM), without a hit: at the top dose activity change, negative = inhibition, actives largely listed as inhibitors. 2.3% of 330,000 active. HEK293T ELG1-luciferase reporter, luminescence, 16 h; DNA damage induced by 5-fluorouridine; further: potency means the concentration at half of the fitted maximal effect; nearly all actives have a fitted effect of over 55% in size
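DMSO vehicle served as the neutral condition. Each well held 2,000 cells given 5-fluorouridine plus compound; after 16 hr at 37 °C/5% CO2, ONE-Glo was added and luciferase measured 30 min later.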
Giardia kill = Small Molecules that selectively kill Giardia lamblia: qHTS; Giardia lamblia trophozoite viability; activity change, % at 7.66 µM, hits read low; 0.15% of 340,000 active; AID 540267, 2011; in the data active means activity change below about -80%; inconclusive means between about -30% and that limit;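 further: parasites exposed to compound for two days anaerobically before the ATP read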
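Viability, read as ATP luminescence: trophozoites at 100 cells/well, compound added, 48 hrs anaerobic at 37 deg C, then 15-30 min room-temperature development before reading.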
An asterisk follows results filed as active; ? = inconclusive; . = no result shown. This is a sample that favours compounds with a hit; in the whole collection about 5.5% have one here. Unless noted, the call rests on the fitted dose curve; in most records, active means well fitted curve in the direction sought with a large enough effect; inconclusive means small, poorly fitted or top-dose-only effect, or another doubt; inactive means no such curve, though single readings can be large; an effect the other way counts as inactive or inconclusive. Unless noted, on the % scale 0 is the no-effect control and ±100 the full control effect.

SMILES | FBPA coupling cs | Sfp PPTase inh | ELG1 DNA repair | Giardia kill
O=C(N/N=C/c1ccc(Br)cc1)c1cc[n+](Cc2ccccc2)cc1 | -2.9 | 79.4µM* | 9.1% | 1.0
C=CCSC1=C(C#N)C(c2cccc(OC)c2)CC(=O)N1 (stereo not given) | -0.5 | 35.5µM* | 11.2% | 0.7
COc1ccc(N2CCN(C(=O)CCS(=O)(=O)c3ccc4c(c3)CCN4C(=O)C3CC3)CC2)cc1 | . | 5.9% | ? | -27.7
COC(=O)c1c(C)nc2ccccc2c1-c1ccccc1 | 9.1 | 10.6% | -10.7% | 2.9
C=CCn1c(=O)[nH]c2nc3cc(N=CN(C)C)c(C)cc3nc2c1=O | -11.5 | 50.1µM* | 6.5% | 3.9
Cc1occc1-c1nnc(SCC(=O)N2CCOCC2)n1Cc1ccco1 | -2.2 | 89.1µM* | -2.5% | 15.1
O=C(O)CC12CC3CC(C1)CC(n1ncc(NCc4ccccc4Cl)c(Cl)c1=O)(C3)C2 | 4.8 | -16.9% | ? | -22.6
C[n+]1nc(Nc2cccc3ccccc23)sc1-c1ccc(C(=O)O)cc1 | 0.6 | -16.1% | ? | .
COc1ccc(/C=C2\CCc3ccccc3C2=O)cc1CN1CCOCC1 | 0.8 | 7.3% | ? | 5.3
CCC(C)Sc1cc(-c2nc3ccc(Cl)cn3c2NC2CCCCC2)ccc1OC (stereo not given) | . | . | -3.2% | -20.0
CCn1ncc(Cl)c1C(=O)NC(=S)Nc1ccccc1Br | . | -18.8% | 17.3% | 1.9
CCOC(=O)c1c(C)nc(C)c(C(=O)OCC)c1-c1ccc(O)c(OC)c1 | 1.6 | 31.6µM* | ? | -8.0
O=C(CSc1ccc(Cl)cc1)NCc1ccco1 | -3.7 | 89.1µM* | ? | -12.1
COc1ccc(-n2nc(C(=O)Nc3ccc(OC)c(OC)c3)c3c4ccccc4n(C)c3c2=O)cc1 | 0.3 | -6.7% | 8.2µM* | 1.6
CCCNC(=O)c1c(N)n(-c2cccc(OC)c2)c2nc3ccccc3nc12 | -6.4 | -0.4% | 16.4µM* | 2.2
O=C(COC(=O)c1cc(Br)ccc1O)Nc1cc(S(=O)(=O)N2CCCC2)ccc1Cl | 0.0 | 56.2µM* | -6.7% | -0.6
CCn1c(SC(C)C(=O)NC2CCCC2)nc2cc(S(N)(=O)=O)ccc21 (stereo not given) | . | . | 17.5% | -21.3
COc1ccc(-c2n[nH]c(=S)n2-c2ccc3c(c2)OCCO3)cc1 | -2.4 | ? | ? | 3.3
CN1CCN(c2ncc3nc(-c4ccc(F)cc4)c(=O)n(Cc4cccs4)c3n2)CC1 | 0.3 | -20.5% | . | .
COC(=O)C1=C[C@@H](C(=O)OC)[C@H]2C3=C(C(=O)[C@@]2(C)NC(=O)c2ccccc2)[C@H](C)C(C(=O)OC)=C(C(=O)OC)[C@@H]3C1 | 3.4 | -0.1% | . | -4.3
CC(Sc1nc2cc([N+](=O)[O-])ccc2n1-c1ccc(F)cc1)C(=O)NCc1ccc2c(c1)OCO2 (stereo not given) | -13.9 | 2.24µM* | ? | -4.9
CCCn1c(SCCc2ccccc2)nc2c1c(=O)[nH]c(=O)n2C | 0.6 | 0.3% | -26.9% | -1.5
Cc1ccc(CNC(=O)CC(C)S(=O)(=O)c2ccc3c(c2)NC(=O)CS3)o1 (stereo not given) | -1.3 | 25.1µM* | -3.8% | -21.5
CCOC(=O)C1=C(c2ccccc2)NC(N)=NC1c1ccc(OCc2ccc(Cl)cc2)c(OC)c1 (stereo not given) | -2.0 | 31.6µM* | 14.9% | 1.7
Nc1c(C(=O)Nc2ccc(Br)cc2)sc2nc(-c3ccncc3)ccc12 | . | . | . | 2.7
SMILES | FBPA coupling cs | Sfp PPTase inh | ELG1 DNA repair | Giardia kill
C(=N\Nc1ccc2nncn2n1)/c1ccccn1 | 4.1 | 31.6µM* | 5.8µM* | 2.1
Cc1ccc(N(C(=O)CCl)C(C(=O)NC2CCCCC2)c2cccnc2)cc1C (stereo not given) | 2.1 | -2.3% | 9.2µM* | 10.7
COc1ccc(N(Cc2ccccc2)C(=O)CSc2nnc(Cn3nnc4ccccc43)o2)cc1 | -0.5 | 0.0% | 18.4µM* | -25.7
Cc1cc(CNC(=O)[C@H](C)[C@H]2C[C@]2(C)[C@H](NC(=O)OCc2ccccc2)c2ccccc2)nn1C | 5.1 | 27.0% | . | .
CN(C)c1ccc(C(=O)Nc2nc3c(s2)CCCC3)cc1 | -8.9 | ? | ? | 6.7
Cc1cccc(C)c1NC(=O)CNC(=O)c1cccc(S(=O)(=O)NCc2cccs2)c1 | . | . | 10.8% | 3.5
